Compound activity: PubChem BioAssay, National Center for Advancing Translational Sciences (NCATS)
Only some compounds are listed: those with a hit (about 20% of all), similar ones and a draw of the others.
CHX counter = counter-screen for Shiga toxin inhibitors: cycloheximide protein synthesis inhibition; cell reporter, cycloheximide protein synthesis inhibition counterscreen; max response, %; 300,000 tested, 12% active; in the data active means max response mostly above about 13%, no sharp cut-off; inactive means mostly below about 14%; further: read at 38.3 µM for the half of the compounds with a filed dose; 0% is about no effect
Shiga inhibitor = blocks Shiga toxin action in Vero cells; 290,000 tested, 9.2% active; Vero cells, Shiga toxin protein synthesis inhibition reporter; AID 2315; inhibition, % at 38.7 µM; in the data active means inhibition mostly above about 28%, no sharp cut-off; inactive means mostly below about 43%; further: 0% is about no effect
Pf growth 48h = inhibits P. falciparum growth in the first generation, 48 h | P. falciparum luciferase growth in erythrocytes, 48 h | Potency, µM (top dose mostly 28.7 µM), for inactives: at the top dose activity change, negative = inhibition, most hits filed as inhibitors | 310,000 tested, 5.9% active | AID 504832; further: potency means the concentration at half of the fitted maximal effect; on the % scale 0 is the no-effect control and ±100 the full control effect
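Luciferase-expressing parasites in RBCs, 2% Hct / 0.1% parasitemia final; RPMI 1640 + 0.5% Albumax; 37 C, 5% CO2, one generation; luminescence read-out, lower signal = inhibition.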
HCMV inh = inhibitors of human cytomegalovirus; 410,000 tested, 4.5% active; AID 1259415; HFF cells, HCMV-luciferase reporter, 72 h; stronger effect = lower value; activity change, negative = inhibition, % at 57.5 µM; in the data active means activity change below about -60%; inconclusive means no clear call, values can overlap the other calls; inactive means above about -39%; further: on the % scale 0 is the no-effect control and ±100 the full control effect
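Luciferase read-out from HCMV-luciferase-infected HFFs (MOI 1 PFU/cell) 72 h post infection at 37C; compounds added after 16 h cell attachment; activity normalized between buffer-only basal and Salinomycin (10uM) inhibitor controls.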
Pf growth 96h = inhibits malaria parasite growth, 96 h; P. falciparum luciferase reporter growth, 96 h; Potency, µM (top dose mostly 28.7 µM), without a hit: at the top dose activity change, negative = inhibition, most hits filed as inhibitors; 320,000 tested, 6.9% active; AID 504834; further: potency means the concentration at half of the fitted maximal effect; on the % scale 0 is the no-effect control and ±100 the full control effect
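Infected RBCs, 2% Hct / 0.05% parasitemia final; luciferase-reporter P. falciparum; cpd 96 h, 37 C, 5% CO2; luciferase detection reagent; luminescence.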
The depositor's hits bear a star; ? = inconclusive; nt = no result shown. Unless noted, the call rests on the fitted dose curve; in most records, active means well fitted inhibition curve with a large enough effect; inconclusive means small, poorly fitted or top-dose-only effect, or another doubt; inactive means no such curve, though single readings can be large or run the other way.

SMILES	CHX counter	Shiga inhibitor	Pf growth 48h	HCMV inh	Pf growth 96h
Cc1cc(N2CCN(c3ccc(C(F)(F)F)cc3[N+](=O)[O-])CC2)c2ccccc2n1	-3	-2	13µM*	-29	7.4µM*
COc1cc(C(=O)Nc2ccc(S(=O)(=O)N(C)c3ccccc3)cc2)cc(OC)c1OC	-3	14	-12%	-21	-13%
COc1cc(-c2n[nH]c(=S)n2-c2ccc(C)cc2)cc(OC)c1OC	17*	3	-39%	-5	22%
Cc1ccc(S(=O)(=O)ON2C(=O)c3ccccc3C2=O)c(C)c1	1	-2	3%	-71*	-14%
COC(=O)c1sccc1NC(=O)Nc1cccc(C)c1	32*	60*	294%	-35	?
NCCSC1CC(=O)N(c2ccc(Cl)c(Cl)c2)C1=O (centres undefined)	16*	36	45%	64	?
O=C(c1ccccc1)n1nc(-c2ccccc2)nc1NCc1ccc(F)cc1	nt	nt	nt	32	nt
CNC(=O)c1cc2c(s1)-c1ccccc1CC2	49*	100*	47%	96	29%
Cc1ccc(NC(=O)C2CCN(S(=O)(=O)c3ccc4c(c3)CC(C)N4C(=O)C3CCC3)CC2)nc1 (centres undefined)	2	-12	?	-86*	?
O=C(C1CCN(S(=O)(=O)c2cccs2)CC1)N1CCCCC1	35*	37*	31%	-37	0%
CN(C)c1ccc(C=C2C=C(c3ccccc3)OC2=O)cc1	nt	nt	nt	-37	nt
CCCCN(CCCC)C(=O)c1cc(Cl)ccc1[N+](=O)[O-]	-3	25	-20%	?	12%
c1ccc(-c2[nH]ncc2CN2CCN(Cc3ccc4c(c3)OCO4)CC2)cc1	0	-3	28%	-9	-32%
O=C(CNS(=O)(=O)c1ccc2ccccc2c1)OCc1csc(-c2ccccc2)n1	20*	19	-6%	2	?
O=C(NCC(c1cccs1)N1CCOCC1)c1ccccc1NS(=O)(=O)c1cc([N+](=O)[O-])ccc1Cl (centres undefined)	-1	-6	?	0	13µM*
CCN1C[C@@H]2[C@@H]3C(=O)N(Cc4ccccc4)C(=O)[C@@H]3[C@](Cc3ccccc3)(C1=O)N2C(=O)c1ccccc1	nt	nt	nt	-7	nt
Cc1ccc(C(=O)OCC(=O)Nc2ccc(F)c(Cl)c2)o1	nt	nt	-23%	-7	28%
O=C(NNC(=S)Nc1ccccc1)C1CCCCC1	2	10	339%	14	-8%
Cc1ccccc1OCCC(=O)OCC(=O)NC(=O)c1ccccc1	nt	nt	-1%	-14	44%
Cc1cc(/C=N\NC(=O)COc2cccc3cccnc23)c(C)n1-c1ccc(Br)cc1	-1	-13	5.9µM*	?	2.3µM*
Cc1ccnc(NC(=O)CSc2nnc3c(n2)[nH]c2ccccc23)c1	33*	47*	8%	nt	-4%
CSc1nsc(NC(=O)Cc2ccccc2)n1	46*	86*	72%	24	24%
O=C(Nc1nnc(SCc2ccc(F)cc2)s1)c1ccccn1	40*	93*	?	-99*	?
C/C(=N\NC(=S)NCc1ccccc1)c1ccco1	19*	37*	7%	-9	?
CSc1cc(-c2ccc(Cl)cc2)c(C(=O)NN)s1	2	17	?	9	12µM*
SMILES	CHX counter	Shiga inhibitor	Pf growth 48h	HCMV inh	Pf growth 96h
Cc1nn(-c2ccccc2)c(C)c1/C=C/C(=O)OCC(=O)NC1CCS(=O)(=O)C1 (centres undefined)	16*	22	-33%	19	-3%
O=C(Nc1nccs1)c1ccc(NC(=O)C2CC=CCC2C(=O)O)cc1 (centres undefined)	14	23	68%	39	2%
Fc1ccc(OCc2nnc(-c3ccccc3Br)o2)c(Cl)c1	15*	109*	-8%	-28	?
CSc1ccc(CNc2ccccc2)cc1	29*	61*	53%	nt	3%
Oc1cccc(Nc2cc3[nH]c(-c4ccccc4)cc3cn2)c1	nt	nt	nt	-87*	nt
Cc1csc(NC(=O)C2CCCN(S(=O)(=O)c3ccc(Br)s3)C2)n1 (centres undefined)	-5	-14	nt	-37	?
COc1ccc(Cl)cc1NC(=O)CCNS(=O)(=O)c1cccc2nonc12	-1	-6	27%	37	10µM*
COc1ccc(N2CCN(c3cc(C)c4ccccc4n3)CC2)cc1	7	2	2%	3	10%
CC(=O)N1CN(C2CC(C)(C)NC(C)(C)C2)Cc2c1sc1c2CCCC1	-1	-2	12µM*	-63*	12µM*
Cn1cc(C(CO)Cc2ccccc2)c2ccccc21 (centres undefined)	nt	nt	?	-3	-28%
C[C@]12CCC(=O)C=C1CC[C@@H]1[C@@H]2[C@@H](O)C[C@@]2(C)[C@H]1CC[C@]2(O)C(=O)COP(=O)(O)O	nt	nt	5%	nt	7.6µM*
CN(C)c1ccc(CNc2ccccn2)cc1	27*	43*	41%	-3	3%
Cc1oc2cc3oc(=O)c(CCC(=O)N4CCCCC4)c(C)c3cc2c1C	nt	nt	nt	30	nt
CCCc1nc2ccc(NC(=O)c3ccccc3OC)cn2n1	nt	nt	nt	-13	nt
CCOC(=O)C1=C(C)N=c2s/c(=C\c3cc(OC)c(OC)c(OC)c3)c(=O)n2C1/C=C/c1ccccc1 (centres undefined)	-2	-18	15µM*	19	2.1µM*
CC(=O)c1sc(NC(=O)CSCc2c(C)noc2C)nc1-c1ccccc1	nt	nt	10µM*	-35	?
COc1ccc(C)cc1Nc1nc(N)c2ccccc2n1	28*	55*	?	19	?
COc1ccc(OC)c(S(=O)(=O)Nc2ccc(-c3ccc4nncn4n3)cc2)c1	nt	nt	19%	?	?
Cn1c(NC(=O)c2ccccc2)c(-c2ccccn2)c(=O)c2ccccc21	-1	17	nt	-20	-11%
CCCCCCn1c(-c2ccco2)nc2oc3cc(OC)ccc3c(=O)c2c1=O	1	6	5.2µM*	?	?
O=C(CN1CCC(C(=O)c2ccc(F)cc2)CC1)NCc1ccccc1F	-3	15	-25%	-8	6.6µM*
CCOC(=O)CSc1nc2ccsc2c(=O)n1C1CCN(C(=O)OCC)CC1	1	23	?	6	?
Cc1sc(NC(=S)NC(=O)c2ccco2)c(C#N)c1C	15*	27	39%	-24	-39%
Cc1ccc(CN2CC(=O)N3[C@H]4c5cc(Cl)ccc5OC[C@@H]4[C@H](c4ccccc4)[C@]3(C)C2=O)cc1	nt	nt	6.6µM*	-8	8.3µM*
NC(=S)NNC(=S)Nc1ccccc1	-2	4	14%	-3	21%
CC1CCc2c(sc(NC(=O)c3cc(-c4ccc(Br)cc4)on3)c2C(N)=O)C1 (centres undefined)	nt	nt	nt	-19	nt
CN1C(=O)C(C(Nc2ccccc2)c2ccc(F)cc2)c2ccccc21 (centres undefined)	nt	nt	nt	7	nt
CCOC(=O)c1ccccc1NC(=O)c1cc2c(=O)oc3ccc(C)cc3c2s1	nt	nt	nt	7	nt
